KCNQ2 inh: KCNQ2 (rat) channel inhibition; O88943; CHO-K1 KCNQ2, FluxOR thallium flux, 20 min; active compounds read low; B-score at 10 µM; hit rate 1.1% among 310,000;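 active = fluorescence ratio B-score at most minus 3 library SDs, with starting brightness B-score within 2 library SDs, cut at about -5.5 in these data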
Target sequence (O88943 whole entry, looked up): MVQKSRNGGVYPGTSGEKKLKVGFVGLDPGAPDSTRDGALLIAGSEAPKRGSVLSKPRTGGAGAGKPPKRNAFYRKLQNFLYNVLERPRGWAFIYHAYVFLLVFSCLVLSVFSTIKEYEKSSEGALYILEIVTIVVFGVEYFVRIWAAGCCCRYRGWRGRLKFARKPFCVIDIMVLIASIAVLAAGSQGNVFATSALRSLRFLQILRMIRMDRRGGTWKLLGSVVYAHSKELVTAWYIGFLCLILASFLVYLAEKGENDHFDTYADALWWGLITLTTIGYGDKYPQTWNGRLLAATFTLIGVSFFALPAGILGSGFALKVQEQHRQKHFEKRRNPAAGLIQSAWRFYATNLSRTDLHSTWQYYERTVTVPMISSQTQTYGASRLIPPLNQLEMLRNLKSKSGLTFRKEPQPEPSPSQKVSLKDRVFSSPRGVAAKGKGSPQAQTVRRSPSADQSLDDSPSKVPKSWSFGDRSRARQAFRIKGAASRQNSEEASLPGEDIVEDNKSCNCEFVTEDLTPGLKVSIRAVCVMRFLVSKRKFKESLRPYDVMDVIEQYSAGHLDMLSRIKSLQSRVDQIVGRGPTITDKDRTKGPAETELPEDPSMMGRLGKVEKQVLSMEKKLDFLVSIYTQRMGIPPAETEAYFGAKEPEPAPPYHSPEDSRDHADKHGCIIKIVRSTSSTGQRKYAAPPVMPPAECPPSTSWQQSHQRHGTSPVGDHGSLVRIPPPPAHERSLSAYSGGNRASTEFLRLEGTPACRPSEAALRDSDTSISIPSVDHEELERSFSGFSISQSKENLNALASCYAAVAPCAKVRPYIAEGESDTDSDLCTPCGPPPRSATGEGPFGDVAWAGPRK
KCNQ2 enhance: potentiators of rat KCNQ2 potassium channel; hit rate 0.54% among 310,000; B-score at 10 µM; CHO-K1 KCNQ2, FluxOR thallium flux fluorescence; active compounds read high;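 active = fluorescence ratio B-score at least 3 SD of library B-scores, with initial fluorescence B-score within 3 of them, cut at about 5.3 in these data; same plate scores as AID 2156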;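 note: B-score of peak minus minimum over baseline fluorescence ratio after K+ and Tl+ stimulus; positive B-score means potentiation of KCNQ2 with more thallium influx and brighter signal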
Large screens that a line does not name were inactive. The list is not random: actives were taken first. Their share in the collection is about 1.6%.

O=C(CCCc1ccccc1)Nc1ccnn1C1CCN(Cc2ccccn2)CC1	KCNQ2 enhance 6.4
Cc1ccc(C)c(N=Nc2nc3ccccc3n2C)c1	KCNQ2 inh -6
COc1ccc([N+](=O)[O-])cc1/C=N/NC(=O)Cc1ccccc1	KCNQ2 enhance 6
COCc1cc(C)nc(SCC(=O)Nc2ccccc2C)c1C#N	none
C[C@@H](C(=O)Nc1nc(-c2ccccn2)cs1)N1C(=O)C2CCCCC2C1=O (some centres undefined)	none (no result: KCNQ2 enhance)
Clc1cccc(CSc2nnc(-c3ccccn3)n2Cc2ccco2)c1	KCNQ2 inh -6.7
CC1(C)C2CC=C(/C=N/NC(=O)C(N)=O)C1C2 (centres undefined)	none (no result: KCNQ2 enhance)
O=C(Nc1ccc(Cl)c(Cl)c1)N1N=CCC1c1ccccc1 (centres undefined)	none (no result: KCNQ2 enhance)
COc1ccc(C)cc1NC(=O)C(Sc1nnc(-c2ccncc2)n1-c1ccc(Cl)cc1)c1ccccc1 (centres undefined)	KCNQ2 inh -7.93
COc1ccc(OC)c(-c2cc(C(=O)NC3CCCC3)c3ccccc3n2)c1	KCNQ2 inh -6.1
Cc1ccccc1OC(=O)n1c(=S)oc2cc(Cl)ccc21	KCNQ2 enhance 6.92
COc1cc(C)c(Cl)cc1S(=O)(=O)NCc1ccco1	none
Cc1c(C(=O)Nc2ccc(F)c(F)c2)oc2ccc(S(=O)(=O)N3CCCCC3)cc12	none
Cc1cnc(NC(=O)c2cccs2)s1	none
COc1c(Cl)cc(-c2noc(C)c2C(=O)NCc2ccccc2)cc1Cl	none
CC(C(=O)NC1CCCC1)N(C(=O)c1ccc(-c2ccccc2)[nH]1)c1ccccc1F (centres undefined)	KCNQ2 inh -6.45
Cn1c(CC(=O)Nc2ccc(F)cc2)c(Sc2ccccc2)c2ccccc21	none (no result: KCNQ2 enhance)
CN(CC(O)COc1ccccc1F)C1CCCCC1 (centres undefined)	none
Cc1ccc2c(c1)N(S(=O)(=O)c1ccc(F)cc1)C(C(C)(C)C)CO2 (centres undefined)	KCNQ2 inh -6.9
COc1ccc(NC(=S)N2CCC(c3ccccc3)C2)cc1 (centres undefined)	none
Cc1cccc(COCC(Cc2ccccc2)N2CCN(C(=O)c3cccc(Cl)c3)CCC2=O)c1 (centres undefined)	none (no result: KCNQ2 enhance)
CN(C(=O)c1cccc(C(F)(F)F)c1)C1CCCc2ccccc21 (centres undefined)	KCNQ2 inh -5.77
CC(C)Cn1cc(C(=O)N2CCN(c3ccccn3)CC2)c2c3ccccc3n(C)c2c1=O	KCNQ2 inh -5.7
O=C(c1cc([N+](=O)[O-])ccc1Cl)N1CCN(c2ccc(F)cc2)CC1	none
Cc1ccc2c(C)nc(SC(C(=O)c3ccccc3)c3ccccc3)nc2c1 (centres undefined)	KCNQ2 inh -6
Fc1ccc2nc(Nc3nc4c(F)cc(F)cc4s3)sc2c1	none
CCCOC(=O)c1ccc(NC(=O)c2cn(CC)c3nc(C)ccc3c2=O)cc1	none (no result: KCNQ2 enhance)
CC1CCC(C(C)C)C(OC(=O)COC(=O)c2cccn2C)C1 (centres undefined)	none (no result: KCNQ2 enhance)
COc1cccc(C2c3c(oc4ccc(Cl)cc4c3=O)C(=O)N2c2cc(C)on2)c1OC (centres undefined)	KCNQ2 inh -7.19
Cn1cccc1CNC(=S)Nc1ccccc1Cl	none (no result: KCNQ2 enhance)
Cc1ccc(N2C(N)=C(C#N)C(c3ccsc3)C3=C2CC(C)(C)CC3=O)cc1 (centres undefined)	none
CCC1CCCCN1C(=S)NC(=O)c1ccc([N+](=O)[O-])cc1 (centres undefined)	KCNQ2 enhance 7.8
Cc1cccc(NC(=O)Cn2ccn(-c3ccc4c(c3)OCCO4)c(=O)c2=O)c1	none
Nc1nnnn1/N=C/c1cc(Br)ccc1O	none (no result: KCNQ2 enhance)
O=C(Cn1nc(Cc2cccnc2)c2ccccc2c1=O)NCc1ccc2c(c1)OCO2	none (no result: KCNQ2 enhance)
COC(=O)c1cccc(NC(=O)c2cc(OC)c(OC)c(OC)c2Br)c1	none (no result: KCNQ2 enhance)
Cc1ccc(-n2nnnc2SCC(=O)Nc2ccc(N3CCN(C)CC3)cc2)c(C)c1	none (no result: KCNQ2 enhance)
Cn1ccc(NC(=O)Nc2ccc(Cl)cc2Cl)n1	none (no result: KCNQ2 enhance)
CC1(C)Cc2c(C#N)c(N3CCCC3)nc(-c3ccco3)c2CO1	KCNQ2 inh -9.1
O=C(NCCc1ccc(Cl)cc1)C1CCC(=O)N1C1CCCC1 (centres undefined)	none
N/C(=N\OC(=O)c1ccccc1Cl)c1ccccc1	none (no result: KCNQ2 enhance)
CCCCn1c(-c2ccncc2)nc2c1c(=O)[nH]c(=O)n2CC(C)C	none (no result: KCNQ2 enhance)
Cc1c(C)n(Cc2ccccc2)c2ccc(C(=O)NCCN3CCOCC3)cc12	none
CCN(CC)CCNc1ncnc2c1sc1nc(N3CCCC3)c3c(c12)CC(C)(C)OC3	KCNQ2 enhance 5.8
Cc1ccc(C)c(N(CC(=O)NC2CCCC2)C(=O)c2oc(C(C)(C)C)cc2C)c1	KCNQ2 inh -6.6
CC(Oc1ccc(Br)cc1)c1nc2c3ccccc3nc(=S)n2[nH]1 (centres undefined)	KCNQ2 enhance 5.4
COc1cc(-c2cc(C(=O)Nc3cccc(C(C)=O)c3)c3ccccc3n2)cc(OC)c1OC	KCNQ2 inh -5.6
COc1ccc(-c2cc(C(=O)N3CCC3)c3ccccc3n2)cc1OC	none
CSc1nsc(SC)c1NC(=O)OCc1ccccc1	none
Cc1ccc(S(=O)(=O)N2c3cc(C)ccc3OCC2C(C)(C)C)cc1 (centres undefined)	KCNQ2 inh -6.2
CCCOc1ccc(C(=O)CCNC(Cc2c[nH]c3ccccc23)C(=O)O)cc1 (centres undefined)	KCNQ2 inh -6
C#C[C@]1(O)CCC2C3CCC4=CC(=O)CC[C@@H]4C3CC[C@@]21C (some centres undefined)	none (no result: KCNQ2 enhance)
CC(C)(C)c1nnc(NS(=O)(=O)c2cc(Cl)ccc2Cl)s1	none
CCc1cc(C(=O)c2ccc(Br)cc2)c(NC(=O)CN(CC)CC)s1	KCNQ2 inh -5.7
N=c1n(Cc2ccccc2)c2ccccc2n1CC(O)COc1ccc(Cl)cc1Cl (centres undefined)	KCNQ2 inh -6
O=C(NC(=S)Nc1ccccc1)c1cccs1	none
O=C(Nc1cccc(-c2cn3ccsc3n2)c1)c1ccccc1	none (no result: KCNQ2 enhance)
COc1ccccc1/C=C/C=N/n1c(-c2cc(-c3ccccc3)n[nH]2)n[nH]c1=S	none (no result: KCNQ2 enhance)
O=C(Cn1ccc2cc(S(=O)(=O)N3CCCCC3)ccc21)NCc1ccccc1F	none (no result: KCNQ2 enhance)
Cc1ccc(C(C)C)c(OCCOCCN2CCNCC2)c1	none (no result: KCNQ2 enhance)
COC(=O)C1=C(Cn2cnc3ccccc32)NC(=O)NC1c1cc(C)ccc1C (centres undefined)	none
COc1cc(C(=O)OCC(=O)NC2CCS(=O)(=O)C2)ccc1OCc1c(C)noc1C (centres undefined)	none (no result: KCNQ2 enhance)
O=C(O)/C=C/C(=O)NNC(=O)c1ccc(Cl)cc1Cl	none
Cc1cccc(N2CCN(C(=O)C(C)n3nc(C)n4c(cc5occc54)c3=O)CC2)c1C (centres undefined)	KCNQ2 inh -6.1
N#CC1=C(c2ccc(-c3ccccc3)cc2)COC1=O	KCNQ2 inh -5.65
Cc1cc(C)cc(N(CCC#N)C(=O)CSC2=Nc3ccccc3C3CC=NN23)c1 (centres undefined)	KCNQ2 inh -6.1
O=S(=O)(NC(=NC1CCCCC1)c1ccccc1)c1ccc(F)cc1	none (no result: KCNQ2 enhance)
COCc1cc(CN2CCN(C)CC2)c(O)c2ncccc12	none (no result: KCNQ2 enhance)
COc1ccccc1NC(=O)CNC(=O)Cn1cnc2sc(C)c(C)c2c1=O	none (no result: KCNQ2 enhance)
CCCCCc1ccc(C(=O)CCCC)c(=S)[nH]1	KCNQ2 enhance 8
CN(CC(=O)NCCCc1ccccc1)Cc1ccc(Br)cc1	none (no result: KCNQ2 enhance)
CCOc1ccccc1-n1c(SCC(=O)N2CCCc3ccccc32)nnc1-c1cccnc1	none (no result: KCNQ2 enhance)

Screens deposited in PubChem BioAssay by Johns Hopkins Ion Channel Center.
